# Experimental data reported in PubChem BioAssay (NCATS).
# Unmarked numbers belong to inactive results. No rule for the calls is given here.
# System: HIV-1 nucleocapsid protein NCp7 (binding to TG oligonucleotide)
# Assay: HIV Nucleocapsid (AID 346);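 also: potency is for inhibitors that block NC binding and lower polarization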
# Details: HIV-1 NC / fluorescein-TGTGTGTG probe, fluorescence polarization
# Procedure, shortened: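 Inhibition of nucleocapsid binding to single-stranded 5'-TGTGTGTG probe (10 nM) was measured by fluorescence polarization after 1 hr at room temperature with 100 nM protein under high-salt, zinc-containing, reducing conditions.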
# Potency is read from the fitted curve at half-maximal effect.
row,SMILES,Potency
1,N#CCCn1c(=O)c(-c2cccs2)nc2cnc(Oc3ccccc3)nc21,> 20 µM
2,CN(Cc1ccco1)c1nc(-c2ccccc2Cl)nc2ccccc12,> 20 µM
3,COc1ccccc1CNc1nc(-c2ccc(C(=O)N(C)C)cc2)nc2ccccc12,> 20 µM
4,COc1ccc(NC(=O)N2CC[C@@]3(CCCN(C(=O)c4c(C)noc4C)C3)C2)cc1,> 20 µM
5,Cc1nc2cnc(OCc3ccccc3)nc2n(CCC#N)c1=O,> 20 µM
6,Cc1ccccc1-c1ccc2ncnc(N(C)C)c2c1,> 20 µM
7,Cc1nc2cnc(N(C)C)nc2n(CCc2ccccc2)c1=O,> 20 µM
8,COc1cccc(-c2nccc(-n3ccnc3)n2)c1,> 20 µM
9,Cc1ccccc1-c1cncnc1Nc1ccccc1,> 20 µM
10,N#Cc1cccc(-c2cc(-n3ccnc3)ncn2)c1,> 20 µM
11,O=c1cnc2cnc(Oc3ccccc3)nc2n1CCc1ccccc1,> 20 µM
12,FC(F)(F)c1ccccc1-c1ccc2ncnc(N3CCOCC3)c2c1,> 20 µM
13,COc1ccccc1-c1cc(NCc2cccc(C)c2)ncn1,> 20 µM
14,CN(C)c1ncc2nc(-c3ccc(Cl)cc3)c(=O)n(C[C@H]3CCCO3)c2n1,> 20 µM
15,CN(C)c1ncnc2ccc(-c3cccc(NS(C)(=O)=O)c3)cc12,> 20 µM
16,O=C(Nc1cccc(F)c1)N1CC[C@@]2(CCCN(C(=O)c3cnccn3)C2)C1,> 20 µM
